Bioassay records from PubChem BioAssay.
IL-1B inflam inh – qHTS for Inhibitors of Inflammasome Signaling: IL-1-beta AlphaLISA Primary Screen. THP-1 LPS/ATP IL-1B secretion, AlphaLISA, 16 h; hits give low values. activity change, % at 57.5 µM. 4.7% of 360,000 active; in the data active means activity change below about -50%; inconclusive means mostly about -30% to -49%
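THP-1 cells pretreated 1 hr with compounds (up to 57.5 uM final), then stimulated with LPS (250 ng/mL final) plus ATP (1.25 mM final); secreted IL-1B measured by AlphaLISA after 16 hr, decreased signal indicating inhibition.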
HT1080NT lethal – qHTS for induction of synthetic lethality in tumor cells producing 2HG: qHTS for the HT-1080-NT fibrosarcoma cell line. AID 686970, 2013. Potency, µM (doses to about 46.1 µM), inactives show top-dose activity, negative = less viability, usual class: cytotoxic. HT-1080-NT fibrosarcoma viability, CellTiter-Glo ATP luminescence, 48 h. 1.6% of 360,000 active;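 further: NT is the 2HG producing partner of a matched IDH1 knockdown line; potency means the concentration at half of the fitted maximal effect; 0% = DMSO-treated cells and -100% = media-only wells without cells; nearly all actives have a fitted effect of over 55% in size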
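HT-1080-NT fibrosarcoma cells (2HG-overproducing), 750 cells/well in RPMI with 5% FBS, dosed after 2 h and incubated 48 h at 37C. CellTiter-Glo luminescence normalized to DMSO and no-cell wells; concentration-response curves fitted and classed.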
TDP1 cell CPT – qHTS for Inhibitors of human tyrosyl-DNA phosphodiesterase 1 (TDP1): qHTS in cells in presence of CPT | chicken DT40 Tdp1-/-;hTDP1 cells + 20 nM CPT, ATP luminescence, 48 h | Potency, µM (titrated, usually from 46.2 µM), without a hit: top-dose activity change, negative = growth inhibition, usual class: inhibitors | 12% of 420,000 active | AID 686979, 2013; further: potency means the concentration at half of the fitted maximal effect; nearly all actives have a fitted effect of over 55% in size
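Chicken DT40 Tdp1-/- cells complemented with human TDP1, 400 cells/well, exposed to compounds plus 20 nM camptothecin for at least 48 h at 37 C; viability read as ATP content by CellTiter-Glo luminescence.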
TDP1 cell noCPT – qHTS for Inhibitors of human tyrosyl-DNA phosphodiesterase 1 (TDP1): qHTS in cells in absence of CPT. DT40 Tdp1-/- hTDP1 cells, no CPT, ATP luminescence, 48 h. Potency, µM (doses to about 46.2 µM), without a hit: top-dose activity change, negative = growth inhibition, hits mostly inhibitors. 15% of 420,000 active; further: potency means the concentration at half of the fitted maximal effect; nearly all actives have a fitted effect of over 55% in size
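Compound effects on proliferation are scored in DT40 Tdp1-/-;hTDP1 cells in the absence of CPT. ATP levels (CellTiter-Glo luminescence) are recorded after a ≥48 hr, 37 °C incubation.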
HT1080 IDH1KD tx – qHTS for induction of synthetic lethality in tumor cells producing 2HG: qHTS for the HT-1080-IDH1KD cell line. 2% of 360,000 active. HT-1080 IDH1 knockdown viability, ATP luminescence, 48 h. AID 686971, 2013. Potency, µM (doses to about 46.1 µM), inactives show top-dose activity, negative = toxicity, most hits filed as cytotoxic;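 further: potency means the concentration at half of the fitted maximal effect; 0% = DMSO wells and -100% = cell-free medium wells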
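Cytotoxicity counter-line: IDH1KD HT-1080, 48 h, CellTiter-Glo. Curves classed by r2, magnitude and activity.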
Active calls of the source: *; ? = inconclusive; · = no result shown; [ ] = another dose, or the depositor's remark. Only some compounds are listed: those with a hit (about 19% of all), similar ones and a draw of the others. Unless noted, the call rests on the fitted dose curve; in most records, active means well fitted curve in the direction sought with a large enough effect; inconclusive means small, poorly fitted or top-dose-only effect, or another doubt; inactive means no such curve, though single readings can be large; an effect the other way counts as inactive or inconclusive. Unless noted, on the % scale 0 is the no-effect control and ±100 the full control effect.

SMILES	IL-1B inflam inh	HT1080NT lethal	TDP1 cell CPT	TDP1 cell noCPT	HT1080 IDH1KD tx
COc1ccc(S(=O)(=O)N2CCN(CC(=O)Nc3cc(C(F)(F)F)ccc3Cl)CC2)cc1	-17	-2%	?	10µM*	-16%
O=C(c1ccc2c(c1)OCO2)C1CCCN(Cc2cccc(C(F)(F)F)c2)C1 (stereo not given)	15	6%	?	2%	17%
CC1CCN(C(=O)c2ccc3c(c2)N(Cc2ccccc2)C(=O)c2ccccc2S3(=O)=O)CC1	·	·	?	16µM*	·
CCOC(=O)C1(CCOc2ccccc2)CCN(Cc2cccn2-c2cccnc2)CC1	?	-22%	?	?	-13%
COc1ccccc1Nc1nnc(SCc2cc(=O)n3ccsc3n2)s1	1	?	?	23µM*	?
Cc1nc(Nc2nc3c(c(=O)[nH]2)CCC3)nc2ccccc12	-77*	?	5.8µM*	4.1µM*	?
COc1ccc(CNc2cc(C)nc3ccc(OC)cc23)cc1	-93*	?	?	21µM*	15µM*
CC(C)OC(=O)CSc1nc2ncc(Cl)cc2[nH]1	?	-3%	-14%	-3%	-4%
Cc1ccc(Cl)cc1NC(=O)C1CCN(c2nnc(C)c3c(C)n(-c4ccccc4)nc23)CC1	·	·	8.2µM*	10µM*	·
Cc1cc(Cl)ccc1OCC(=O)NCCOc1nc(N2CCCCC2)nc(N2CCOCC2)n1	1	5%	7.3µM*	6.5µM*	1%
CC(C)c1ccc(/C=c2\sc3n(c2=O)C(N)=C(C#N)C(c2ccc(C(C)C)cc2)C=3C(N)=O)cc1 (stereo not given)	30	-15%	5.8µM*	7.3µM*	-21%
CCN(C(=O)c1ccc(S(=O)(=O)N2CCOCC2)cc1)C1CCS(=O)(=O)C1 (stereo not given)	11	8%	9%	-7%	6%
O=C(Nc1cccc(Cl)c1)C1C2CCC3C(CCC21)C3(Cl)Cl (stereo not given)	-72*	?	?	16µM*	?
O=c1[nH]c(SCCOc2cccc3ccccc23)nc2ccccc12	20	?	?	7.3µM*	7%
O=C(CSc1ccccc1)N1CCN(c2ccc(F)cc2)CC1	-10	0%	0%	?	9%
N#Cc1c(N)nc(-c2ccccc2)nc1-c1ccccc1	-4	?	-3%	-2%	?
CC(C)NC(=O)N1CCC2(CC1)CCN(C(=O)c1cnccn1)CC2	·	·	-2%	-2%	·
COc1ccc([C@H]2C[C@H](O)[C@@H](n3cc(-c4ccc(F)cc4)nn3)CN2Cc2cccs2)cc1	-61*	2.9µM*	5.2µM*	5.2µM*	4.6µM*
Cc1ccc(Cl)cc1N1CCN(C(=O)C2CCC(=O)N(C3CCCCCC3)C2)CC1 (stereo not given)	30	-8%	6.5µM*	2.9µM*	?
COc1cccc(NC(=O)CN(C)CC(=O)Nc2ccc(C)cc2Cl)c1	-5	-14%	?	13µM*	-1%
COc1ccccc1C(NC(=O)C1CCN(CCOc2ccc(Cl)cc2Cl)CC1)c1ccccn1 (stereo not given)	0	?	?	?	15µM*
Cc1cc(N)c2ccccc2n1	-16	5%	18%	-11%	4%
O=C(Cc1nc(-c2ccc([N+](=O)[O-])cc2)cs1)Nc1ccccc1	-24	0%	22µM*	16µM*	-5%
C[C@H]1CN([C@@H](C)CO)C(=O)Cc2cc(NC(=O)CCC(F)(F)F)ccc2O[C@H]1CN(C)S(=O)(=O)c1ccc(Cl)cc1	50	3.7µM*	5.2µM*	?	4.6µM*
Oc1ccc(-c2sc(Nc3ccccc3)n[n+]2-c2ccc(F)cc2)cc1	16	0%	-10%	-11%	1%
SMILES	IL-1B inflam inh	HT1080NT lethal	TDP1 cell CPT	TDP1 cell noCPT	HT1080 IDH1KD tx
Cc1ccc(C)c(N2CCN(C(=O)C3CCN(C(=O)c4cc5sccc5n4C)CC3)CC2)c1	·	·	9.2µM*	8.2µM*	·
COc1ccccc1C(=O)N1CCN(c2cccc(Cl)c2)CC1	47	2.6µM*	1.8µM*	1.6µM*	2.6µM*
C/C(=C\c1ccccc1)C(=O)N1CCN(Cc2ccc3c(c2)OCO3)CC1	-69*	-22%	-20%	-14%	-2%
CC(C)(C)C1CCc2c(sc3nc(SCC(=O)O)nc(N)c23)C1 (stereo not given)	0	?	3%	-5%	?
Cc1ccc(NC(c2nnc(-c3ccccc3)o2)c2ccccc2F)c([N+](=O)[O-])c1 (stereo not given)	·	·	-23%	23µM*	·
O=C(NCC1CCCO1)c1csc(Nc2cccc3ccccc23)n1 (stereo not given)	-14	?	18µM*	15µM*	-6%
CC(=O)N1C(=O)C2(C(C#N)=C(N)Oc3c2c(C)nn3-c2ccccc2)c2ccccc21 (stereo not given)	31	-7%	23µM*	?	-3%
Nc1nnc(/C=C/c2ccccc2Cl)s1	-21	-18%	-15%	-29%	-24%
Cc1ccc(S(=O)(=O)Nc2ccc3c(c2)CCC3)cc1	-19	-25%	15µM*	16µM*	-28%
CC1=NNC(=O)C1CCC(=O)N/N=C\c1ccccc1[N+](=O)[O-] (stereo not given)	12	0%	-1%	-3%	2%
Cc1ccc(C)c(N2CCN(C(=O)Cn3cnc4onc(-c5ccc(F)cc5)c4c3=O)CC2)c1	·	·	23µM*	?	·
CN1/C(=C\C(=O)Nc2ccc(Br)cc2)C(C)(C)c2ccccc21	-2	-3%	?	-9%	-1%
CC(=O)NC(CC(=O)NNC(=O)c1cccs1)c1ccccc1 (stereo not given)	-1	4%	-16%	-27%	17%
CCCNC(=O)COc1coc(CN2CCN(C(=O)c3ccco3)CC2)cc1=O	9	8%	7%	-105%	17%
O[C@H]1C[C@H](c2ccccc2)N(Cc2cccs2)C[C@@H]1n1cc(-c2ccc(F)cc2)nn1	-79*	23µM*	23µM*	23µM*	18µM*
